Screen size: about 360,000 compounds; about 2,800 (0.78%) were called active. The list comes from a sample in which actives are over-represented; it also holds similar structures and randomly drawn compounds. Values without a mark were called inactive. No stated cut-off is given here; in the data, active means inhibition above about 26%; inactive means the rest.
These compounds were tested on Nicotinate-nucleotide adenylyltransferase NadD (Staphylococcus aureus N315) (assay: S. aureus NadD enzyme activity blockers – biochemical, colorimetric, uHTS, primary screen (AID 602399)). Settings: purified NadD enzyme, colorimetric absorbance read-out; at 20 µM; stronger effect = higher value.
Compound `O=c1oc(-c2ccco2)nc2sc3c(c12)CCCCC3` has an inhibition of -5.51%.
`COCCNC(=O)Cn1cc2c(n1)CCCCC2` gave an inhibition of 4.24%.
Work on `COc1ccccc1C(=O)N/C(=C/c1ccco1)C(=O)Nc1ccc(C(=O)O)cc1` yielded an inhibition of 1.58%.
`COc1ccc([N+](=O)[O-])cc1NCC(=O)c1ccc(C)cc1` was tested, and the inhibition was 7.38%.
`CC1(C(=O)NCc2ccc3c(c2)OCO3)CCN1C(=O)Cc1cccc2ccccc12` (stereo not drawn) showed an inhibition of -4.65%.
`CC(C)(C)NC(=O)C(c1ccncc1)N(C(=O)CNC(=O)c1ccco1)c1ccc2c(c1)OCO2` (stereo not drawn) was tested, and the inhibition was -2.29%.
For `O=C1Nc2cc(C(=O)N3CCN(c4ccc(F)cc4)CC3)ccc2NC1CSCc1cccc(F)c1` (stereo not drawn), the inhibition was 36.8% (active).
For `CCOc1ccc(NC(=O)c2ccc(NC(=O)COC(=O)c3ccc(NC(=O)CC#N)cc3)cc2)cc1`, the inhibition was 39.8% (active).
With `Cc1ccc(S(=O)(=O)N(C)C)cc1NC(=O)C1Cc2ccccc2CN1C(=O)c1ccco1` (stereo not drawn) the inhibition was 2.17%.
`C/C=C/C=C/C(=O)O` showed an inhibition of 2.73%.
`COc1ccc(S(=O)(=O)NCc2cccnc2)cc1NC(=O)c1ccc(C)cc1` showed an inhibition of -1.72%.
For `COc1ccc2c(-c3ccccc3)cc(SCC(=O)N(C)C3CCS(=O)(=O)C3)nc2c1` (stereo not drawn), the inhibition was -1.73%.
`CN(CCC1CCOCC1)Cc1cn[nH]c1-c1ccc(-c2ccccc2)cc1` gave an inhibition of -6.91%.
In the case of `COc1ccc(Cl)cc1C(=O)NNC(=S)NC(=O)/C=C/c1ccco1`, the inhibition is reported as 41.2% (active).
`CC(C)c1ccc2c(c1)c(SC(C)(C)C)c(CC(C)(C)C(=O)O)n2Cc1ccc(Cl)cc1` was tested, and the inhibition was 31.8% (active).
`CCCc1nc2c3ccccc3ccn2c1Cc1ccccc1C(F)(F)F` showed an inhibition of 1.56%.
`O=C(N1CCOCC1)N(Cc1ccccc1)c1ccccn1` gave an inhibition of -0.327%.
`CCOC(=O)[C@]12CCCC=C1N(Cc1ccc(Cl)cc1Cl)C(=O)[C@H](CC(=O)N1CCCCC1)C2` was tested, and the inhibition was -1.55%.
`COc1cc(-c2nnc(Cn3cc(C(F)(F)F)ccc3=O)o2)cc(OC)c1OC` was tested, and the inhibition was -3.86%.
Work on `CCCCCOC(=O)C1=C(C)Nc2nnnn2C1c1ccc(OC)c(OC)c1OC` (stereo not drawn) yielded an inhibition of -2.88%.
Work on `CN(C(=O)CC1C(=O)NCCN1Cc1ccc(F)cc1Cl)C1CCCCC1` (stereo not drawn) yielded an inhibition of 3.03%.
For `Cc1ccc(-n2c(SCC(=O)N/N=C/C=C/c3ccccc3[N+](=O)[O-])nc3ccccc3c2=O)cc1`, the inhibition was 35.1% (active).
`CCOc1ccccc1Nc1nnc(SCc2ccc(C(=O)OC)o2)s1` showed an inhibition of -2.72%.
With `FC(F)(F)C1CCCN(c2nsc3ccccc23)C1` (stereo not drawn) the inhibition was 34.7% (active).
`CCOC(=O)c1ccn(S(=O)(=O)c2ccc(C)cc2)c1-c1ccccc1` was tested, and the inhibition was -0.973%.
For `Cc1ccc(-c2nn(-c3ccccc3)cc2/C=C2\SC(=S)N(CCCCCC(=O)O)C2=O)o1`, the inhibition was 34.1% (active).
Compound `CN(C)c1ccc(/C=N/NC(=O)c2ccc(Cn3cc(Br)cn3)o2)cc1` has an inhibition of 4.66%.
`COc1ccc(NS(=O)(=O)c2ccc(NC(=O)C(C)(C(F)(F)F)C(F)(F)F)cc2)nn1` was tested, and the inhibition was 8.48%.
`COc1ccc(C(=O)N2CCCCC2c2cc(C(=O)Nc3ccc(F)c(Cl)c3)no2)cc1` (stereo not drawn) gave an inhibition of 2.01%.
With `Cc1ccc2nc(/C(C#N)=C\c3ccc(OC(=O)c4cccs4)cc3)[nH]c2c1` the inhibition was 40.4% (active).
`Cc1cccc(NC(=O)CN2CCN(C(=O)C3CCN(C(=O)/C=C/c4ccccc4)CC3)CC2)c1C` showed an inhibition of 5.55%.
Work on `Cc1ccc(Cl)cc1NC(=O)C1CCN(S(C)(=O)=O)CC1` yielded an inhibition of -1.83%.
Work on `C=CCOc1ccc(/C=C/C(=O)OCC(=O)NCC2CCCO2)cc1` (stereo not drawn) yielded an inhibition of 0.0871%.
Compound `CCOc1ccc(C(=O)Nc2cccc(SC)c2)cc1` has an inhibition of -7.85%.
`COc1ccc([N+](=O)[O-])cc1C1NN=C(c2cccc3ccccc23)S1` (stereo not drawn) was tested, and the inhibition was 17.6%.
With `COc1ccccc1N(CC(=O)N1CCCCC1)S(=O)(=O)c1ccccc1` the inhibition was 0.503%.
`O=C(O)c1ccc(NN=CC2=C(N3CCOCC3)/C(=C/c3ccccc3)CC2)cc1` was tested, and the inhibition was 19.5%.
`Cc1ccc(CSCC2Nc3ccc(C(=O)N4CCN(c5ccc(F)cc5)CC4)cc3NC2=O)cc1` (stereo not drawn) was tested, and the inhibition was 73.7% (active).
With `Cn1c(N)c(C(=O)COC(=O)c2cccc(S(=O)(=O)N3CCOCC3)c2)c(=O)n(C)c1=O` the inhibition was -4.47%.
In the case of `O=C(CSc1nnc(COc2ccc(Cl)cc2)n1Cc1ccco1)N1CCNC1=O`, the inhibition is reported as 4.26%.
In the case of `NNC(=O)c1ccc(COCC(F)(F)C(F)F)cc1`, the inhibition is reported as 0.345%.
`Cc1ccc(C)c(OCCC(=O)OCC(=O)c2ccc3c(c2)NC(=O)CO3)c1` was tested, and the inhibition was -5.39%.
In the case of `C/C(CC(=O)Nc1ccc(Cl)cc1)=N\NC(=O)C(=O)NCCO`, the inhibition is reported as 2.33%.
